From PubChem BioAssay (Tox21)
Several values for one entry are separate records, joined by “and”; a condition that tells them apart may be missing. Identical values can stand only once. A number with no mark means an inactive call. Inconclusive results are not listed. Entries that show only a call come without a potency. Activity calls are given as the source filed them. Unless noted, the call rests on the fitted dose curve; in most records, active means well fitted curve in the direction sought with a large enough effect in the repeat runs; inconclusive means weak or mixed curves; inactive means no such curve, though single readings can be large; an effect the other way counts as inactive or inconclusive.

Assays:
[1] = qHTS assay to identify small molecule antagonists of the androgen receptor (AR) signaling pathway using the MDA cell line in the presence of 0.5 nM R1881 - cell viability counter screen (AID 1259242); further: nearly all actives have a fitted effect of over 45% in size; further: potency means the concentration at half of the fitted maximal effect
Procedure, shortened: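 Cytotoxicity toward MDA-kb2 cells is measured by CellTiter-Fluor live-cell protease fluorescence after 16 hr compound exposure at 37C in the presence of 0.5 nM R1881 stimulator.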

[2] = molecular target: Androgen receptor (Homo sapiens) (UniProt P10275); test: qHTS assay to identify small molecule antagonists of the androgen receptor (AR) signaling pathway using the MDA cell line in the presence of 0.5 nM R1881 (AID 1259243); further: nearly all actives have a fitted effect of over 50% in size; further: potency means the concentration at half of the fitted maximal effect
Androgen receptor (Homo sapiens), sequence (P10275 whole entry, looked up): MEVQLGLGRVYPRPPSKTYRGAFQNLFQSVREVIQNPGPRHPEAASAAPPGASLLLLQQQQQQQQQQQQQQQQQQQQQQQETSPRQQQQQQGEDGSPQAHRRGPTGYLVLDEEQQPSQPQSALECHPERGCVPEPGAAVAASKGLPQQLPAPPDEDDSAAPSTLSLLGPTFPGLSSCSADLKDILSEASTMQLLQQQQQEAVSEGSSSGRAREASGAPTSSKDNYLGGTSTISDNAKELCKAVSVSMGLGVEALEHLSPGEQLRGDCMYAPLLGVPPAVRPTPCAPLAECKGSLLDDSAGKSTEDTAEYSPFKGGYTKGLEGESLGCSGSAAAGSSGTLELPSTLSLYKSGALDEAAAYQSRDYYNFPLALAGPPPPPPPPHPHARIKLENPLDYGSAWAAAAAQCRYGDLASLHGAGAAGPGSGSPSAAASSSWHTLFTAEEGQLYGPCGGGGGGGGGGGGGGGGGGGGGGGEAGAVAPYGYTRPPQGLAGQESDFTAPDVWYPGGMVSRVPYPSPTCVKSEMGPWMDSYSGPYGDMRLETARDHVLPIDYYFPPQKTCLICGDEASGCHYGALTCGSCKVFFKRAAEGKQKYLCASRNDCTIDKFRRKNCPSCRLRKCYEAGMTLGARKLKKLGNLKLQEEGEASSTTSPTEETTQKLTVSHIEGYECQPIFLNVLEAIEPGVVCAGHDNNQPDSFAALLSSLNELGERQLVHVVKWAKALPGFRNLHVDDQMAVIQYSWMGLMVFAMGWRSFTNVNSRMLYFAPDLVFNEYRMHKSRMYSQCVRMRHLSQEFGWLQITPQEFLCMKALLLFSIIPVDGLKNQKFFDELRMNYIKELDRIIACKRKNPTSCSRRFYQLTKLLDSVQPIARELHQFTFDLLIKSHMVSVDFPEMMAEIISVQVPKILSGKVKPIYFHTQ
Procedure, shortened: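 Steps: seed MDA-kb2 cells, incubate 5 hr at 37C; pin-transfer compounds in DMSO; add R1881 to 0.5 nM final; incubate 16 hr; add ONE-Glo, wait 30 min at room temperature; read luminescence.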

[3] = molecular target: Estrogen receptor (Homo sapiens) (UniProt P03372); test: qHTS assay to identify small molecule antagonists of the estrogen receptor alpha (ER-alpha) signaling pathway using the BG1 cell line in the presence of 0.1 nM 17-beta-estradiol (AID 1259244); further: nearly all actives have a fitted effect of over 50% in size; further: potency means the concentration at half of the fitted maximal effect
Estrogen receptor (Homo sapiens), sequence (P03372 whole entry, looked up): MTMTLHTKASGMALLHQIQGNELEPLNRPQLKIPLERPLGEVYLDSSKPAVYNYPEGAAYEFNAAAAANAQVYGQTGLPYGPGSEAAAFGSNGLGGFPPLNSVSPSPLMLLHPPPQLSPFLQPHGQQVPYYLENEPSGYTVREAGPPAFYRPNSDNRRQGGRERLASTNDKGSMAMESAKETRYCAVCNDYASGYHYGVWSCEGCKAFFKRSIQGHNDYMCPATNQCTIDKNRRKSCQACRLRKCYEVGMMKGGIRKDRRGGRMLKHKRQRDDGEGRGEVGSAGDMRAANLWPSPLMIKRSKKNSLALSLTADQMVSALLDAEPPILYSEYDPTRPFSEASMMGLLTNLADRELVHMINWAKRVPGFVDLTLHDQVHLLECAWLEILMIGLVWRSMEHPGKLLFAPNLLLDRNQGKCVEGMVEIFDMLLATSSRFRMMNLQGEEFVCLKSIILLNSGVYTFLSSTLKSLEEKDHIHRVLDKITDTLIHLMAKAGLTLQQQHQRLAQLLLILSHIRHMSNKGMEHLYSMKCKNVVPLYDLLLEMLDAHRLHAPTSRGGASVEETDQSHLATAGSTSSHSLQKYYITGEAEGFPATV
Procedure, shortened: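 After 5 days in hormone-depleted medium (charcoal-stripped serum, no phenol red), VM7Luc4E2 cells were seeded, incubated 24 h, then co-treated with compound and 0.1 nM (final) estradiol for 22 h before luminescence detection.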

[4] = qHTS assay to identify small molecule HDAC inhibitors - cell viability counter screen (AID 1259365); further: series mostly up to about 92 µM; nearly all actives have a fitted effect of over 50% in size
Procedure, shortened: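 Cytotoxicity was gauged in wild-type HCT-116 cells after a brief 2hr treatment with DMSO-dissolved compounds at 37C and 5% CO2, using CellTiter-Glo luminescence developed for 30min at room temperature.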

[5] = qHTS assay to identify small molecule agonists of the sonic hedgehog signaling (Shh) pathway - cell viability counter screen (AID 1259366); further: nearly all actives have a fitted effect of over 50% in size
Procedure, shortened: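 Stable Gli1-Luc NIH/3T3 clone, 2,000 cells/well. Compound exposure 24hr at 37C. Read-out: CellTiter-Fluor fluorescence.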

[6] = qHTS assay to identify small molecule antagonists of the sonic hedgehog signaling (Shh) pathway - cell viability counter screen (AID 1259367); further: nearly all actives have a fitted effect of over 55% in size; further: potency means the concentration at half of the fitted maximal effect
Procedure, shortened: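 Seed 3T3 Gli1-Luc cells at 2,000 per well; incubate 4 hr; add compound in DMSO, then conditioned medium; incubate at 37C with 5% CO2; add CellTiter-Fluor after 23 hr; read fluorescence 1 hr later.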

[7] = qHTS assay to identify small molecule agonists of the sonic hedgehog signaling (Shh) pathway (AID 1259368; calls by dose curve; further: nearly all actives have a fitted effect of over 15% in size; further: potency means the concentration at half of the fitted maximal effect)
Procedure, shortened: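 Steps: seed 3T3 Gli1-Luc cells, incubate 4 hr at 37 C, pin-transfer compounds in DMSO alongside a positive control, incubate 24 hr, add luciferase detection reagent, wait 30 min at room temperature, read luminescence.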

[8] = qHTS assay to identify small molecule antagonists of the sonic hedgehog signaling (Shh) pathway (AID 1259369; calls by dose curve; further: nearly all actives have a fitted effect of over 45% in size; further: potency means the concentration at half of the fitted maximal effect)
Procedure, shortened: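 Inhibition of Shh signalling is measured as reduced Gli1-response-element firefly luciferase output in an NIH/3T3-derived stable reporter clone stimulated with conditioned medium for 24hr.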

[9] = qHTS assay to identify small molecule HDAC inhibitors (AID 1259364); further: nearly all actives have a fitted effect of over 45% in size; further: potency means the concentration at half of the fitted maximal effect
Procedure, shortened: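 Homogeneous cell-based luminescent assay of endogenous class I/II HDAC activity; HCT-116 cells, 2 h compound exposure, 30 min HDAC-Glo development at RT.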

[10] = qHTS assay to identify small molecule phospholipidosis (PLD) inducers (AID 1259344; active means well fitted curve in the direction sought with a large enough effect; an effect the other way counts as inactive or inconclusive)
Procedure, shortened: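 Quantitative HTS in HepG2: compound plus LipidTOX Red dye for 24 h, paraformaldehyde fixation with Hoechst 33342, widefield high-content imaging; amiodarone as positive and DMSO as negative control.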

| SMILES | Potency [1] | Potency [2] | Potency [3] | Potency [4] | Potency [5] | Potency [6] | Potency [7] | Potency [8] | Potency [9] | Potency [10] |
| --- | --- | --- | --- | --- | --- | --- | --- | --- | --- | --- |
| CCCCCCCC(=O)OCC | inactive | inactive | inactive | inactive | inactive | inactive | inactive | inactive | – | – |
| Oc1cc2ccccc2cc1O | inactive | 30.6 µM (active) | inactive | inactive | inactive | inactive | inactive | – | – | – |
| Cc1c(C(=O)O)cccc1[N+](=O)[O-] | inactive | inactive | – | inactive | – | 55.4 µM (active) | inactive | 19.6 µM (active) | inactive | – |
| CN(C)CCOC(c1ccccc1)c1ccccc1 (tested in a mixture with another compound) | inactive | inactive | – | inactive | inactive | 61.6 µM (active) | inactive | 24.5 µM (active) | inactive | – |
| CCCCCCCOC(=O)c1ccccc1C(=O)OCCCCCCC | inactive | inactive | – | inactive | inactive | inactive | inactive | – | inactive | – |
| NC(=O)c1ccccc1N | inactive | inactive | inactive | inactive | inactive | inactive | inactive | inactive | – | – |
| CCOC(=O)C1=C(C)NC(C)=C(C(=O)OCC)C1c1ccccc1/C=C/C(=O)OC(C)(C)C | inactive | 23.7 µM (active) | – | inactive | – | 29.8 µM (active) | inactive | 29.8 µM (active) | inactive | – |
| O=C(O)c1cccc(Cl)n1 | inactive | inactive | – | inactive | inactive | – | inactive | 30.6 µM (active) | inactive | – |
| CCOC(=O)CC(C)O (centres undefined) | inactive | inactive | – | inactive | inactive | inactive | inactive | inactive | inactive | – |
| C=CC(=O)OCCN(CC)CC | inactive | inactive | – | inactive | inactive | inactive | inactive | inactive | inactive | – |
| CC1(C)C(=O)N(Br)C(=O)N1Br | inactive | inactive | – | inactive | inactive | inactive | inactive | inactive | inactive | – |
| Clc1cc(Cl)c(-c2c(Cl)c(Cl)cc(Cl)c2Cl)cc1Cl | inactive | inactive | – | inactive | inactive | inactive | inactive | – | inactive | – |
| OCCCCl | inactive | inactive | – | inactive | inactive | inactive | inactive | – | inactive | – |
| CN(C)c1ccc(N=NS(=O)(=O)O)cc1 | 27.3 µM (active) | 22.9 µM (active) | – | inactive | inactive | – | 16.2 µM (active) | 12.2 µM (active) | – | inactive |
| CCCCCCCC(OC)OC | inactive | inactive | – | inactive | inactive | inactive | inactive | inactive | inactive | – |
| CCN=c1cc2oc3cc(NCC)c(C)cc3c(-c3ccccc3C(=O)OCC)c-2cc1C | 965 nM (active) and 864 nM (active) | 122 nM (active) and 217 nM (active) | 86 nM (active) and 306 nM (active) | – | – | inactive | inactive | 1.08 µM (active) and 545 nM (active) | inactive | – |
| O=C(Oc1ccccc1)c1cccc(C(=O)Oc2ccccc2)c1 | inactive | inactive | – | inactive | inactive | inactive | 2.29 µM (active) | inactive | 0.0885 µM (active) | – |
| CC(=O)OC1CCCCC1 | inactive | inactive | inactive | – | inactive | inactive | inactive | inactive | inactive | – |
| CCCC(C)CCC(C)=O (centres undefined) | inactive | inactive | inactive | inactive | inactive | inactive | inactive | inactive | – | – |
| CCc1c(Br)c(Br)c(Br)c(Br)c1Br | inactive | inactive | inactive | inactive | inactive | inactive | inactive | inactive | – | – |
| O=c1cccc[nH]1 | inactive | inactive | inactive | – | inactive | inactive | inactive | inactive | inactive | – |
| CCC1CCCCC1 | inactive | inactive | – | – | inactive | inactive | inactive | inactive | inactive | – |
| CC[N+](CC)(CC)Cc1ccccc1 | inactive | – | inactive | inactive | inactive | inactive | inactive | inactive | inactive | – |
| CC(C)=CCCC(C)CCOC(=O)C(C)C (centres undefined) | inactive | – | inactive | inactive | inactive | inactive | inactive | – | inactive | – |
| CC(C)C(=O)OCc1ccccc1 | inactive | – | inactive | inactive | inactive | inactive | inactive | inactive | inactive | – |
| C/C=C/CO | inactive | inactive | – | inactive | inactive | inactive | inactive | inactive | – | – |
| S=P(N1CC1)(N1CC1)N1CC1 | inactive | – | inactive | inactive | – | 57.4 µM (active) | inactive | 22.9 µM (active) | inactive | inactive |
